Results reported in PubChem BioAssay AID651610 (Broad Institute, 2012).
In all, about 360,000 compounds went through this assay and about 3,900 (1.1%) were called active. The sample holds actives, similar compounds and a random draw of the others, so the mix is not that of the screen. A number with no mark means an inactive call.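 Rule for the calls: active = mean replicate inhibition score of at least 50 and every replicate individually at or above 50; inconclusive = only one of the two criteria met; inactive = mean below 50 and not all replicates reaching 50.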

assay: inhibitors of HIV-1 Env-driven cell-cell fusion, primary screen, HeLa-JRFL effector, CEM21 target cells, luciferase (AID 651610); details: hits give high values; at 16.7 µM unless noted;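 note: 0% = plate neutral controls and 100% = maraviroc near 300 nM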

Structure (SMILES) | inhibition
C[C@@H]1CN([C@@H](C)CO)C(=O)Cc2cc(NS(=O)(=O)c3ccc(Cl)cc3)ccc2O[C@H]1CN(C)CC1CCCCC1 | 32.1%
CNC(=O)C1CN(C(=O)c2cccc(S(=O)(=O)N3CCc4ccccc43)c2)c2ccccc2O1 (configuration not stated) | 60.2% [at 12.3 µM] (active)
c1ccc2c(c1)OCC(CNc1ncnc3nc[nH]c13)O2 (configuration not stated) | 72.9% [at 12.3 µM] (active)
CCC(=O)N[C@H]1CC[C@@H](CC(=O)NCc2cc(F)cc(F)c2)O[C@@H]1CO | -5.23%
COc1ccc([Si](C)(C)[C@H]2[C@H](CCO)O[C@@]3(C(=O)N(Cc4cccc(N5CCOC5=O)c4)c4ccccc43)[C@@H]2C)cc1 | 61.7% (active)
CN1C(=O)c2cc(NC(=O)c3cscn3)ccc2OC[C@H]2O[C@@H](CC(=O)NCC3CC3)CC[C@H]21 | -0.83%
COCCNc1nc(NCc2ccc(NC(C)=O)cc2)c2sccc2n1 | -25.8% [at 12.3 µM]
COc1ccc2c3c([nH]c2c1)[C@H](CO)N(C(=O)Nc1cccc(F)c1)CC31CCN(S(=O)(=O)c2ccccc2)CC1 | 92.2% (active)
C[C@H]1CCCCO[C@H](CN(C)C(=O)NC2CCCCC2)[C@@H](C)CN([C@@H](C)CO)C(=O)c2cc(NC(=O)Nc3ccc4c(c3)OCO4)ccc2O1 | 62.7% (active)
C[C@@H]1CN([C@H](C)CO)C(=O)c2cc(NC(=O)Nc3ccc(C(F)(F)F)cc3)ccc2O[C@@H](C)CCCCO[C@@H]1CN(C)Cc1ccc(C(F)(F)F)cc1 | 32%
COc1ccc(-c2nnc(SCC(=O)c3ccc4c(c3)OCCO4)o2)cc1 | 22.9% [at 12.3 µM]
CCCCNc1nc2c(c(=O)n(C)c(=O)n2C)n1Cc1cccc(OC)c1 | 88.5% [at 12.3 µM] (active)
COc1cccc(S(=O)(=O)N[C@H]2CC[C@@H](CCN)O[C@H]2CO)c1 | -38.7%
CC(C)(C)N1C(=O)[C@H]2[C@@H](c3ccc(Br)cc3)N3C(=O)N(c4cccc(Cl)c4)C(=O)[C@@]3(C)[C@H]2C1=O | 72.7% [at 12.3 µM] (active)
C/C=C/c1ccc2c(c1)O[C@H](CN(C)C(=O)C1CCCCC1)[C@@H](C)CN([C@@H](C)CO)S2(=O)=O | 8.29%
C[C@@H]1CN([C@H](C)CO)C(=O)Cc2cc(NC(=O)CCCN(C)C)ccc2O[C@@H]1CN(C)S(=O)(=O)c1cccs1 | -1.4%
C[C@@H]1CN([C@@H](C)CO)C(=O)c2cc(-c3cncnc3)cnc2O[C@H]1CN(C)C(=O)c1cccc(F)c1 | -6.88%
C[C@@H]1CN([C@@H](C)CO)C(=O)c2cc(-c3cncnc3)cnc2O[C@@H]1CN(C)Cc1ccncc1 | 1.5%
COc1ccc(NC(=O)Nc2ccc3c(c2)C(=O)N([C@@H](C)CO)C[C@@H](C)[C@@H](CN(C)Cc2ccncc2)OCCCC[C@@H](C)O3)cc1 | -12.5%
O=C(Cc1ncc(C(F)(F)F)cc1Cl)Nc1cccc(Br)c1 | -3.53% [at 12.3 µM]
C[C@@H]1CN([C@@H](C)CO)C(=O)c2cc(-c3ccccc3F)cnc2O[C@H]1CN(C)C(=O)C1CC1 | 15%

Structure (SMILES) | inhibition
COc1cccc(S(=O)(=O)Nc2ccc3c(c2)[C@@H]2C[C@@H](CC(=O)NC4CCCCC4)O[C@H](CO)[C@@H]2O3)c1 | -5.43%
Cc1ccc(S(=O)(=O)NCCC(=O)OCC(=O)N(C)c2ccccc2)cc1 | -4.53% [at 12.3 µM]
COc1ccccc1S(=O)(=O)N[C@@H]1CC[C@H](CC(=O)N2CCN(C)CC2)O[C@@H]1CO | -0.692%
C[C@H](CO)N1C[C@H](C)[C@H](CN(C)CC2CCCCC2)Oc2c(NC(=O)c3cnccn3)cccc2C1=O | -9.66%
CCCCCCOc1ccc(OC(=O)c2cccnc2)cc1 | 58.2% [at 12.3 µM] (active)
C[C@@H]1NC(=O)[C@@]2(C)[C@@H](c3ccccc3)[C@H]3COc4ccccc4[C@@H]3N2C1=O | 1% [at 12.3 µM]
CCC(CC)c1nnc(NC(=O)C2=COCCO2)s1 | -12% [at 12.3 µM]
CN(Cc1c(F)cccc1Cl)C(=O)COC(=O)Cn1cnc2ccccc2c1=O | 63.4% [at 12.3 µM] (active)
CN1CCN(C(=O)C[C@H]2CC[C@@H](NC(=O)c3ccc4c(c3)OCO4)[C@H](CO)O2)CC1 | -2.25%
CCCCNc1cccc2c1S(=O)(=O)N[C@@H](C)CO2 | -0.896% [at 12.3 µM]
CC(C)NC(=O)N[C@@H]1CC[C@H](CC(=O)NCCN2CCCC2)O[C@@H]1CO | 20.3%
C[C@@H]1CN([C@H](C)CO)C(=O)c2c(c3ccccc3n2C)-c2ccccc2CO[C@H]1CN(C)C(=O)c1ccncc1 | 1.26%
CC(=O)c1ccc(S(=O)(=O)N2CCC3(CC2)OCCO3)cc1 | -7.27% [at 12.3 µM]
CC1=C(C(=O)N2CCOCC2)CC(CC(=O)NCC2CCCCC2)C(=O)N1Cc1ccc(F)cc1 (configuration not stated) | 6.87% [at 12.3 µM]
CC(C)(C)NCc1cc(Br)ccc1OC1CCCC1 | 14.4% [at 12.3 µM]
CN(C)C(=O)c1cccc(-c2ccc3n(c2=O)C[C@H]2N[C@@H]3[C@@H](C(=O)NC3CCC3)[C@@H]2CO)c1 | 4.81%
COc1ccc(C(CCNCc2ccccc2F)c2ccc(F)cc2)cc1 (configuration not stated) | -1.51% [at 12.3 µM]
O=C(c1ccc(C(F)(F)F)cc1)N1CCC(=O)N([C@H](COCc2ccccc2)Cc2ccccc2)CC1 | -5.07% [at 12.3 µM]
C[C@@H]1CN([C@@H](C)CO)S(=O)(=O)c2ccc(C#CC3CCCC3)cc2O[C@H]1CN(C)S(C)(=O)=O | 6.95%
C[C@H]1CCCCO[C@@H](CN(C)C(=O)Cc2ccccc2)[C@@H](C)CN([C@@H](C)CO)C(=O)c2cc(NC(=O)c3ccccc3)ccc2O1 | -43.3%
CO[C@H]1CN(C)C(=O)c2cc(NC(=O)C3CCCC3)ccc2OC[C@@H](C)N(C(=O)CC2CC2)C[C@@H]1C | -11.3%
